Laboratory results from PubChem BioAssay (Tox21).
“And” between values parts separate entries of the source, which are not always exact repeats. Identical values can stand only once. Records with an inconclusive call do not appear. Entries that show only a call come without a potency. A structure can be active in one record and inactive in another. The source made the active and inactive calls. Unless noted, calls come from the whole dose curve; as a rule, active = well fitted curve in the direction sought with a large enough effect in the repeat runs; inconclusive = weak or mixed curves; inactive = no such curve, though single readings can be large; an effect the other way counts as inactive or inconclusive.

Legend:
[1] = qHTS assay for small molecule agonists of the p53 signaling pathway (AID 651631; calls by dose curve; note: nearly all actives have a fitted effect of over 15% in size; note: potency is the fitted concentration of half-maximal effect)
Method in brief: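 Testing took place in human colorectal HCT-116 cells with stable p53RE-driven beta-lactamase. After 16 h of compound exposure at 37 °C, a FRET substrate was added and fluorescence recorded 2 h later.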

[2] = qHTS assay for small molecules that induce genotoxicity in human embryonic kidney cells expressing luciferase-tagged ATAD5 (AID 651632); note: nearly all actives have a fitted effect of over 15% in size
Method in brief: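 Test compounds were delivered by pin tool onto HEK293T reporter cells (2,000/well) expressing ATAD5 fused to luciferase. After 16 hr at 37C, 5% CO2, Amplite was added for 30 min at room temperature and luminescence was measured.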

[3] = qHTS assay for small molecule agonists of the p53 signaling pathway - cell viability (AID 651633; calls by dose curve; note: nearly all actives have a fitted effect of over 30% in size; note: potency is the fitted concentration of half-maximal effect)
Method in brief: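 p53RE-bla cells, seeded at 4,000 per well and rested 5 h at 37 C/5% CO2, received compounds in DMSO for 16 h at 37 C. CellTiter-Glo was then added, and luminescence was read after 30 min at room temperature to gauge cytotoxicity.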

[4] = qHTS assay for small molecules that induce genotoxicity in human embryonic kidney cells expressing luciferase-tagged ATAD5 - cell viability (AID 651634; calls by dose curve; note: nearly all actives have a fitted effect of over 25% in size; note: potency is the fitted concentration of half-maximal effect)
Method in brief: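 Quantitative high-throughput format. HEK293T cells expressing ATAD5 fused to luciferase were plated at 2,000 cells/well and treated 15.5 hr with compound versus DMSO. Viability was determined by fluorescent live-cell protease substrate, 30 min at 37C.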

[5] = qHTS assay for small molecule disruptors of the mitochondrial membrane potential - cell viability (AID 720634; calls by dose curve; note: nearly all actives have a fitted effect of over 20% in size; note: potency is the fitted concentration of half-maximal effect)
Method in brief: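 Same-well counter-screen: following the MMP dye addition, CellTiter-Glo was added to 1 hr compound-treated HepG2 cells and luminescence read after 30 min at room temperature.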

[6] = qHTS assay for small molecule disruptors of the mitochondrial membrane potential (AID 720635); note: potency is the fitted concentration of half-maximal effect
Method in brief: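 HepG2 cells (2,000/well) attached overnight at 37C, then took compound for 1 hr at 37C, 5% CO2. Mito-MPS dye was added for 30 min; fluorescence was read at 490/535 nm (monomers) and 540/590 nm (aggregates).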

[7] = qHTS assay to test for compound auto fluorescence at 535 nm (green) in HepG2 cells (AID 720675)
[8] = qHTS assay to test for compound auto fluorescence at 460 nm (blue) in HEK293 cells (AID 720678)
Method in brief: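 Measured: blue fluorescence (Ex 405/Em 460 nm) of compound-treated HEK293 cells, incubated overnight at 37C with 5% CO2 and scaled to triamterene equivalents.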

[9] = qHTS assay to test for compound auto fluorescence at 590 nm (red) in HEK293 cells (AID 720679)
Method in brief: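 Using HEK293 cells at 2,000 per well, the screen added 23 nL of each compound after cell attachment and incubated overnight (37C, 5% CO2). The plate reader then captured red-label fluorescence, Ex/Em 540/590nm.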

[10] = qHTS assay to test for compound auto fluorescence at 590 nm (red) in HepG2 cells (AID 720674)
Method in brief: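 Rose Bengal sodium served as the red fluorophore standard. HepG2 monolayers (overnight attachment, MEM with 10% FBS) were exposed to test compounds for 1 hr at 37 C and read at Ex 540/Em 590 nm.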

SMILES | Potency [1] | outcome [2] | Potency [3] | Potency [4] | Potency [5] | Potency [6] | outcome [7] | outcome [8] | outcome [9] | outcome [10]
CCNc1nc(Cl)nc(NCC)n1 | inactive | inactive | inactive | inactive | inactive | inactive | inactive | inactive | inactive | –
CCCCCCCCCCCCCCCCn1cc[n+](C)c1 | inactive | inactive | 27.9 µM (active) and 69.2 µM (active) and 30.7 µM (active) | – | – | 17.6 µM (active) and inactive and 17.4 µM (active) | inactive | inactive | inactive | –
O=C(O)c1nc(Cl)ccc1Cl | inactive | inactive | inactive | inactive | inactive | inactive | inactive | inactive | inactive | inactive
OCCOc1ccccc1 | inactive | inactive | inactive | inactive | inactive | inactive | inactive | inactive | inactive | –
CNC | inactive | – | inactive | – | inactive | inactive | inactive | inactive | inactive | inactive
CC[N+]1(C)CCCC1 | – | inactive | inactive | inactive | inactive | inactive | inactive | inactive | inactive | inactive
O=C(O)C(Cl)Cl | – | inactive | inactive | inactive | inactive | inactive | inactive | inactive | inactive | inactive
Nc1ccc(-c2ccc(N)c(Cl)c2)cc1Cl | 9.74 µM (active) and 12.8 µM (active) and 21.7 µM (active) | inactive | 54.8 µM (active) and inactive | 54.8 µM (active) and 57 µM (active) and 54.5 µM (active) | 27.4 µM (active) and 50.8 µM (active) and 34.4 µM (active) | 5.48 µM (active) and 16.1 µM (active) and 8.63 µM (active) | inactive | inactive | inactive | –
Cc1cc(-c2ccc(N)c(C)c2)ccc1N | inactive | inactive | inactive | inactive | inactive | inactive | inactive | inactive | inactive | –
Oc1ccccc1-c1ccccc1 | inactive | inactive | inactive | inactive | inactive | 21.7 µM (active) [middle of 4 runs] | inactive | inactive | inactive | –
CCCC[N+]1(C)CCCC1 | inactive | inactive | inactive | inactive | inactive | inactive | inactive | inactive | inactive | –
CCCCCCn1cc[n+](C)c1 | – | inactive | inactive | inactive | inactive | 11 µM (active) and 24.5 µM (active) and 22.2 µM (active) | inactive | inactive | inactive | inactive
O=[N+]([O-])c1ccccc1O | inactive | inactive | inactive | inactive | inactive | inactive | inactive | inactive | inactive | –
Cc1cc(Cl)ccc1OCC(=O)O | inactive | inactive | inactive | inactive | inactive | inactive | inactive | inactive | inactive | –
O=C(O)COc1ccc(Cl)cc1Cl | inactive | – | inactive | inactive | inactive | inactive | inactive | inactive | inactive | –
COP(=O)(OC)C(O)C(Cl)(Cl)Cl (configuration not stated) | inactive | inactive | inactive | inactive | inactive | inactive | inactive | inactive | inactive | inactive
